Here are results for 5 compounds from the supplement of paper PMC3484114.

This experiment concerns OVCAR-3-derived ovarian cancer stem-like cells (spheroids). Description: cell growth relative to untreated control; higher = more growth (less inhibition). To be noted: 2.29 µM; 96 h. The procedure, abridged: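 OVCAR-3 spheroid-derived stem-like cells were trypsin-dissociated, seeded at 50,000 cells/mL in stem cell medium in ultra-low attachment 96-well plates and preincubated 24 h. Compounds were then added at 2.29 uM for 96 h at 37°C, 5% CO2, in 4 replicate wells. Viability was read as TOX8 resazurin fluorescence (ex 560/em 590 nm) after 4 h. Percent growth was calculated relative to untreated wells after blank subtraction and Grubbs outlier removal.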

SMILES strings stand for the structures. ± gives the standard deviation.

`COC1(O)C(=O)c2ccccc2OC1(OC)c1ccccc1` (stereo not given) yielded a cell growth of 118 ± 26%.

`COc1cc2c[n+](C)c3c4cc5c(cc4ccc3c2cc1OC)OCO5` yielded a cell growth of 48.7 ± 21%. As for `CC1=C\C(O)CC(=O)Cc2nc(co2)C(=O)N2CCC=C2C(=O)OC(C(C)C)C(C)/C=C/C(=O)NC/C=C\1.CCC1NC(=O)C(NC(=O)c2ncccc2O)C(C)OC(=O)C(c2ccccc2)NC(=O)C2CC(=O)CCN2C(=O)C(Cc2ccc(N(C)C)cc2)N(C)C(=O)C2CCCN2C1=O` (stereo not given), the figure is 80.8 ± 20%; as for `Cc1ccc(C)c2c(N=Nc3ccccc3[N+](=O)[O-])c(O)[nH]c12`, 138 ± 41%. `Nc1nc(=S)c2ncn([C@@H]3C[C@H](O)[C@@H](CO)O3)c2[nH]1` gave a cell growth of 110 ± 13%.
